Our source for the cytotoxicity values is PubChem BioAssay AID651994 (Sanford-Burnham Center for Chemical Genomics, 2013).

Structures are written as SMILES. In all, about 2,500 compounds went through this assay and about 790 (32%) were called active. These entries were drawn from the full list. A number with no mark means an inactive call.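 Rule for the calls: active = mean cytotoxicity at 5 µM above about 25% (limit read from the data); inactive = the rest.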

The test is described as follows: cell viability loss, Sufu-null reporter line – ATP luminescence, single concentration, cytotoxicity control for Gli-SUFU antagonist project, confirmation (AID 651994).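 Note: cells exposed to compound overnight for roughly 16 to 18 hours; plate controls were DMSO wells with cells for no effect and medium without cells for full effect.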 The settings on record: Sufu-KO-LIGHT cells cytotoxicity, at 5 µM, stronger effect = higher value.
Regarding `COc1ccc(C(=O)NCc2nnc(SCCOc3ccccc3)n2C)cc1`, the cytotoxicity was 10.2%.

Regarding `CC(C)c1ccc(OCC(O)CN2CCN(c3ccccn3)CC2)cc1` (centres undefined), the cytotoxicity was 9.73%.

As to `C/C(=N\Nc1ccc(Cl)nn1)c1ccccc1O`, the cytotoxicity is 23.9%.

Turning to `COc1ccc(C(=O)NC2CCCc3c2cnn3-c2cccc(C)c2C)c(OC)n1` (centres undefined), the cytotoxicity was 26.7% (active).

With `CSc1ncccc1C(=O)Nc1nc2ccc(F)cc2s1`, the cytotoxicity is 28.1% (active).

Turning to `Cc1c(Cl)c([N+](=O)[O-])nn1Cc1ccc(C(=O)N/N=C\c2cc(Cl)ccc2O)o1`, the cytotoxicity is 29% (active).

For `COc1ccc(NS(=O)(=O)c2ccc(NC(C)=O)cc2)cc1OC`, the cytotoxicity is 14%.

For `O=C1C=C(c2ccnc3cc(Cl)ccc23)C[C@@H](c2ccc3c(c2)OCO3)C1`, the cytotoxicity is 30.6% (active).

As for `c1ccc(-n2nnnc2N2CCOCC2)cc1`, the cytotoxicity is 10.1%.

In the case of `CCc1ccc(C2C(C#N)=C(N)N(N3CCOCC3)C3=C2C(=O)CC(C)(C)C3)s1` (centres undefined), the cytotoxicity is 25.2% (active).

Regarding `COc1cc(C(=O)OC2CCOC2=O)c([N+](=O)[O-])cc1OC` (centres undefined), the cytotoxicity is 3.16%.

`C/C(=N\NC(=O)Cc1ccc(Cl)cc1)c1ccccn1`: the cytotoxicity is 38.9% (active).

For the molecule `CC(=O)N1CCCc2cc(S(=O)(=O)N3CCCC(C(=O)N4CCN(c5cccc(Cl)c5)CC4)C3)ccc21` (centres undefined), the cytotoxicity is 24.2%.

As for `CCN(CC)S(=O)(=O)c1ccc(Cl)c(C(=O)NC(C)C(c2cccs2)N2CCCC2)c1` (centres undefined), the cytotoxicity is 13.4%.

`C=CCC1(CC=C)CCCN1C(=O)c1cc(COc2ccc(-n3cncn3)cc2)on1`: the cytotoxicity is 36.4% (active).

Turning to `CCN(CC(=O)Nc1cc(Cl)ccc1C)C(=O)CSCc1ccc(C)cc1`, the cytotoxicity was 6.16%.

With `CCCc1nc(N)nc2c1C(=O)CC(C)(C)C2`, the cytotoxicity was 5.9%.

As to `CCN(CC)CCNC(=O)c1ccc(NC(=O)c2cc(-c3ccncc3)nc3ccccc23)cc1`, the cytotoxicity is 16.3%.

With `COc1ccccc1CCNC(=O)C(=O)NCCC1CCCCN1S(=O)(=O)c1cccs1` (centres undefined), the cytotoxicity was 20.7%.

For the molecule `C=CCn1c(SCC(=O)CC(=O)OCC)nc2cc(C(=O)N3CCC(C(N)=O)CC3)ccc2c1=O`, the cytotoxicity is 3.69%.

On to `O=C(O)CCCn1cc(NC(=O)COc2cccc(Cl)c2)cn1`, for which the cytotoxicity was 11.7%.

Turning to `COc1ccccc1CNC(=O)C1CCN(c2nc3ccccc3o2)CC1`, the cytotoxicity was 17.9%.

For the molecule `CN(C)c1cc[n+](Cc2ccccc2)cc1`, the cytotoxicity is 33.3% (active).

With `CCCCC(=O)NC(c1ccc(OC)c(OC)c1)c1ccc2cccnc2c1O` (centres undefined), the cytotoxicity is 19.2%.
